The results in this text go back to PubChem BioAssay AID887 (National Center for Advancing Translational Sciences (NCATS), 2007).

The whole screen tested about 74,000 compounds, of which about 1,100 (1.5%) were called active. Another 5% or so got no clear call; they are omitted. The sample as a whole holds a higher share of actives than the screen did. A number with no mark means an inactive call. Calls follow the shape of the dose curve; as a rule, active = well fitted inhibition curve with a large enough effect; inconclusive = small, poorly fitted or top-dose-only effect; inactive = no such curve, though single readings can be large or run the other way.
% is scaled to controls: 0 for no effect and ±100 for the full control effect; potency is read from the fitted curve at half-maximal effect.

Chain of Polyunsaturated fatty acid lipoxygenase ALOX15 (Homo sapiens) (P16050 whole entry, looked up): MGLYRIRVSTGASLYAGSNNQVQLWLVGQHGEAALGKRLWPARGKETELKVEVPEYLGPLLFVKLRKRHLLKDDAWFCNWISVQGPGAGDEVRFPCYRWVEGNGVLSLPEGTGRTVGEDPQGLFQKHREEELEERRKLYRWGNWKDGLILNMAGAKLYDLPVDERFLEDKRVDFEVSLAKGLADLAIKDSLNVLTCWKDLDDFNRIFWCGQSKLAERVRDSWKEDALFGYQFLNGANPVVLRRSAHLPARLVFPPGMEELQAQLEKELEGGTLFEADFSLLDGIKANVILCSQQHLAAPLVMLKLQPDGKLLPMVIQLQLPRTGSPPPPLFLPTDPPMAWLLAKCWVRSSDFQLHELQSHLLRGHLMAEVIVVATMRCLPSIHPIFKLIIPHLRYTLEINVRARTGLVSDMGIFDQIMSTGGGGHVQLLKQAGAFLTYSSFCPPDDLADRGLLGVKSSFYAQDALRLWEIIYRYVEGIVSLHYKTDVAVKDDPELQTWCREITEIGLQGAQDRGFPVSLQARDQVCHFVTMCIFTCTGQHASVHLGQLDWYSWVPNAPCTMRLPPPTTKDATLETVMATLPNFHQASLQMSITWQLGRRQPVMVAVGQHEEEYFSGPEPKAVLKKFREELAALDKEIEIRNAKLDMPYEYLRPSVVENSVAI

This assay addresses Polyunsaturated fatty acid lipoxygenase ALOX15 (Homo sapiens) (UniProt P16050). Briefly: qHTS Assay for Inhibitors of 15-hLO (15-human lipoxygenase). Also: nearly all actives have a fitted effect of over 55% in size. The settings on record: purified 15hLO-1, xylenol orange hydroperoxide absorbance; series mostly up to 57.1 µM; activity change, negative = inhibition: at the top concentration. The source says:
Assay Overview: NIH Molecular Libraries Screening Centers Network [MLSCN] NIH Chemical Genomics Center [NCGC] MLSCN Grant: MH081283-01A1 PI Name: Holman, T.R., University of California, Santa Cruz Human lipoxygenase 15hLO-1 is a member of the closely related lipoxygenase family of enzymes which catalyze the site-specific oxidation of arachidonic acid to various hormone precursor molecules and as such is a candidate for drug development in a variety of disease areas, such as cancer and inflammation. Inhibition of 15hLO-1 activity was screened by utilizing arachidonic acid as a substrate. The extent of hydroperoxide product formation was measured by a secondary chromogenic reaction in which xylenol orange (XO, Sigma-Aldrich, cat. number 39,818-7) reacts with the ferric ions produced from the reaction between the hydroperoxide and ferrous ions. The Fe(III)-XO complex is characterized with red-shifted absorbance at 560 nm. A purified preparation of human 15hLO-1 was supplied by Professor Ted Holman, University of California, Santa Cruz.
Assay Protocol: Buffer: 25 mM Hepes pH 7.5, 0.01% Triton X-100. Reagents/Controls: Buffer in columns 3 and 4 as negative control (no enzyme). Substrate solution: 50 uM arachidonic acid (Sigma-Aldrich, St. Louis, MO) final concentration dispensed throughout the plate. Enzyme: 40 nM 15hLO-1 final concentration in columns 1, 2, 5-48. Column 1 is neutral (100% activity). Column 2 contained pin-transferred titration of NDGA (nordihidroguaiaretic acid, Sigma-Aldrich, N 5023, top concentration 10 mM in DMSO, then 1:2 dilution in duplicate). (Dilution factor: 23 nL into 4 uL.) Chromogenic detection reagent (divalent iron/xylenol orange, Fe-XO): 200 uM xylenol orange plus 300 uM ferrous ammonium sulfate prepared freshly in 50 mM sulfuric acid. Assay Steps: Three uL of enzyme were dispensed to 1536-well Greiner black clear bottom plates. Compounds and controls (23 nL) were transferred via Kalypsys PinTool. The plates were incubated for 15 min at room temperature, and then 1 uL of substrate solution was added to start the reaction. After room temperature incubation for 6 minutes, 4 uL of Fe-XO solution was added to each well followed by a short spin (1000 rpm, 15 sec) and the plates were then incubated for 30 min. The absorbance at 405 and 573 nm were measured using ViewLux (Perkin-Elmer) High-throughput CCD imager and absorbance protocol settings. The 573-to-405 absorbance ratio was used to compute reaction progress.
(In general: Quantitative high-throughput screening tests each substance at several concentrations.)
For `CC(C)(Cc1c[nH]c2ccc(Cl)cc12)NCCOc1ccccc1OCC1CC1`, the Potency is 12.6 µM (active).
As for `CNCC[C@H](Oc1ccc(C(F)(F)F)cc1)c1ccccc1`, the Potency entry was “inactive”.
For the molecule `COc1ccc2c3c1OC1CC(O)C=C[C@@]31CCN(C)C2` (stereo not given in full), the “activity change, negative = inhibition” value is -0.861%.
Consider `CC[C@@H]1CN2CC[C@@H]1C[C@H]2[C@H](O)c1ccnc2ccc(OC)cc12`, for which the “activity change, negative = inhibition” value was -20.9% [at 25.6 µM].
Still for that read-out and setting: in the case of `CC(=O)OC1C2CCC3C1(CC(O)[C@@]1(O)[C@@H](CC(O)C1(C)C)[C@]3(C)O)C[C@@]2(C)O` (stereo not given in full) it was 1.91%.
`Clc1ccc(C(c2ccc(Cl)cc2)n2cc[n+](C[C@@H](OCc3ccc(Cl)cc3Cl)c3ccc(Cl)cc3Cl)c2)cc1`: the Potency was 20 µM (active).
Regarding `COC(=O)N(c1ccc(OC)cc1)P1(=S)OCCC(C)O1` (stereo not given), the Potency is 3.98 µM (active).
For the molecule `CC1=CC(=O)C2=C(C)C[C@H](O)[C@H]3[C@H](C)C(=O)O[C@@H]3C12` (stereo not given in full), the “activity change, negative = inhibition” value is 0.0263% [at 25.6 µM].
Same read-out and setting: in the case of `C[C@@]12CCC3C(CC[C@@H]4CC(O)CC[C@@]34C)C1CCC2O` (stereo not given in full) it was 0.523%; in that of `CCC(C)C(=O)O[C@@H]1C[C@@]2(C)C(c3ccoc3)OC(=O)CC23OC2(C)O[C@@]14[C@@]1(C)C(CC(=O)OC)C5(C)CC1(O)C(O)(C5OC(=O)C1(C)OC1C)C(OC(C)=O)[C@@]34O2` (stereo not given in full), 1.08%.
Turning to `N#Cc1c(Cl)c(Cl)c(Cl)c(C#N)c1Cl`, the “activity change, negative = inhibition” value was -5.52%.
The same measure, in the same setting: the same measure for `CNC(C)[C@@H](O)c1ccccc1` (stereo not given in full): 1.77%; for `CN(C)C1C(=O)C(C(N)=O)=C(O)[C@@]2(O)C(=O)C3=C(O)c4c(O)cccc4[C@@](C)(O)C3C[C@@H]12` (stereo not given in full): 3.68% [at 25.6 µM].
Still for that read-out and setting: in the case of `CCN1C[C@]2(COC)C(O)C[C@H](OC)[C@@]34C5C[C@]6(O)C(OC)C(O)[C@](OC(C)=O)(C5C6OC(=O)c5ccccc5)C(C(OC)C23)C14` (stereo not given in full) it was -2.83%; in that of `CN1C2CC3CC1C(O3)C2O` (stereo not given), -1.11%.
